In PubChem BioAssay (Tox21):
Where “and” joins values, the source holds several entries; their conditions need not be identical. Identical values can stand only once. Results filed as inconclusive are left out. Some structures have more than one record in an assay (separate samples or runs), and their calls can disagree. Calls of active or inactive are those of the source. Calls come from the whole dose curve; as a rule, active = well fitted curve in the direction sought with a large enough effect in the repeat runs; inconclusive = weak or mixed curves; inactive = no such curve, though single readings can be large; an effect the other way counts as inactive or inconclusive.

Legend:
[1] = A CellTox Green Cytotoxicity Assay to monitor cytotoxicity in HEK293 cells - 40 hour (AID 1224871); note: nearly all actives have a fitted effect of over 45% in size; note: potency is the fitted concentration of half-maximal effect
Outline: (§1)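 Each value comes from one timepoint of a single continuous run in which HEK293 cells with CellTox Green were exposed to compound for up to 40 h at 37 C, dye fluorescence rising with cell death.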

[2] = qHTS RealTime-Glo MT Cell Viability Assay in HEK293 cells - 16 hour (AID 1224872); note: top concentration of the series differs between compounds; nearly all actives have a fitted effect of over 50% in size
Outline: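 Luminescence generated by NanoLuc from substrate produced by living HEK293 cells served as the viability signal. Each value reflects the reading at its stated time point during continuous 40 h compound exposure at 37 C.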

[3] = qHTS RealTime-Glo MT Cell Viability Assay in HepG2 cells - 8 hour (AID 1224873); note: nearly all actives have a fitted effect of over 55% in size
Outline: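 Real-time viability: cells seeded at 600 per well together with NanoLuc and cell-permeant prosubstrate, compounds added after 5 h incubation. Luminescence tracked at 0, 8, 16, 24, 32 and 40 h of exposure.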

[4] = qHTS RealTime-Glo MT Cell Viability Assay in HEK293 cells - 40 hour (AID 1224874); conditions: RealTime-Glo luminescence; max response: stronger effect = lower value; note: nearly all actives have a fitted effect of over 50% in size
Outline: (§2)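 qHTS format; HEK293 cells with NanoLuc/prosubstrate reagent, 37 C/5% CO2 for 5 h pre-dosing; compounds 23 nL in DMSO; luminescence at each time point reflects viable cells.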

[5] = A CellTox Green Cytotoxicity Assay to monitor cytotoxicity in HepG2 cells - 16 hour (AID 1224876); note: nearly all actives have a fitted effect of over 45% in size; note: potency is the fitted concentration of half-maximal effect
Outline: (§3)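 Continuous culture of HepG2 cells with a membrane-impermeant DNA dye; rising fluorescence marks dead cells. Compound exposure lasted up to 40 h at 37 C, with reads every 8 h from 0 h.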

[6] = qHTS RealTime-Glo MT Cell Viability Assay in HepG2 cells - 32 hour (AID 1224877); note: nearly all actives have a fitted effect of over 55% in size
Outline: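 Tox21 10K library screened in qHTS format on HepG2 cells carrying RealTime-Glo reagents. Compounds were added after a 5 h preincubation, and the luminescent signal from continuous culture was measured repeatedly during 40 h treatment.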

[7] = A CellTox Green Cytotoxicity Assay to monitor cytotoxicity in HepG2 cells - 24 hour (AID 1224878); note: nearly all actives have a fitted effect of over 45% in size; note: potency is the fitted concentration of half-maximal effect
Outline: as §3

[8] = A CellTox Green Cytotoxicity Assay to monitor cytotoxicity in HepG2 cells - 40 hour (AID 1224879); note: nearly all actives have a fitted effect of over 40% in size; note: potency is the fitted concentration of half-maximal effect
Outline: as §3

[9] = qHTS RealTime-Glo MT Cell Viability Assay in HEK293 cells - 0 hour (AID 1224880); note: top concentration of the series differs between compounds; nearly all actives have a fitted effect of over 45% in size
Outline: as §2

[10] = A CellTox Green Cytotoxicity Assay to monitor cytotoxicity in HEK293 cells - 24 hour (AID 1224875)
Outline: as §1
% is set by controls: 0 for no effect and ±100 for the full control effect.

COc1cc(C(=O)N2CCCCCCC2)cc(OC)c1OC
inactive: Potency [1] | Potency [2] | Potency [3] | max response [4] 9.63% | Potency [5] | Potency [6] | Potency [7] | Potency [8] | Potency [9]

O=c1cc(CO)occ1O
inactive: Potency [1] | Potency [2] | Potency [3] | max response [4] 3.18% | Potency [5] | Potency [6] | Potency [7] | Potency [8] | Potency [9]

CCCCCOC(=O)CCCCC
inactive: Potency [1] | Potency [2] | Potency [3] | max response [4] 7.06% | Potency [5] | Potency [6] | Potency [7] | Potency [8] | Potency [9]

Cc1cc(O)cc2c1O[C@](C)(CCC[C@H](C)CCC[C@H](C)CCCC(C)C)CC2
inactive: Potency [1] | Potency [2] | Potency [3] | max response [4] 5.25% | Potency [5] | Potency [6] | Potency [7] | Potency [8] | Potency [9]

CC(C)(O)C(=O)c1ccccc1
inactive: Potency [1] | Potency [2] | Potency [3] | max response [4] 1.69% | Potency [10] | Potency [5] | Potency [7] | Potency [8] | Potency [9]

CC(NC(CCc1ccccc1)C(=O)O)C(=O)N1C(=O)N(C)CC1C(=O)O (stereo not given)
inactive: Potency [1] | Potency [2] | Potency [3] | max response [4] -1.88% | Potency [10] | Potency [5] | Potency [8] | Potency [9]

O=C[C@H](O)[C@@H](O)[C@H](O)[C@H](O)CO
inactive: Potency [1] | Potency [2] | Potency [3] | max response [4] 17.2% | Potency [5] | Potency [6] | Potency [7] | Potency [8] | Potency [9]

CCOC(=O)[C@H](CCc1ccccc1)N[C@@H](C)C(=O)N1[C@H](C(=O)O)C[C@@H]2CCC[C@@H]21
inactive: Potency [1] | Potency [2] | Potency [3] | max response [4] 6.09% | Potency [5] | Potency [6] | Potency [7] | Potency [8] | Potency [9]

O=C(c1ccccc1)C1CCCCC1
active: Potency [1] 24.5 µM | Potency [5] 43.6 µM | Potency [7] 49 µM | Potency [8] 49 µM
inactive: Potency [2] | Potency [3] | max response [4] -10.1% | Potency [6] | Potency [9]

NS(=O)(=O)c1cc(C(=O)O)cc(N2CCCC2)c1Oc1ccccc1
inactive: Potency [1] | Potency [2] | Potency [3] | max response [4] -15.6% | Potency [10] | Potency [5] | Potency [7] | Potency [8] | Potency [9]

O=S(O)CO
inactive: Potency [1] | Potency [2] | Potency [3] | max response [4] 10.1% | Potency [5] | Potency [6] | Potency [7] | Potency [8] | Potency [9]

CS(=O)(=O)O
inactive: Potency [1] | Potency [2] | Potency [3] | max response [4] 2.93% | Potency [10] | Potency [5] | Potency [8] | Potency [9]

CC[N+](C)(C)c1cccc(O)c1
inactive: Potency [1] | Potency [2] | Potency [3] | max response [4] -7.12% | Potency [10] | Potency [5] | Potency [8] | Potency [9]

COc1c(N2C[C@@H]3CCCN[C@@H]3C2)c(F)cc2c(=O)c(C(=O)O)cn(C3CC3)c12
inactive: Potency [1] | Potency [2] | Potency [3] | max response [4] -3.41% | Potency [5] | Potency [6] | Potency [7] | Potency [8] | Potency [9]

O=C(O)Cc1ccc(CCNS(=O)(=O)c2ccc(Cl)cc2)cc1
inactive: Potency [1] | Potency [2] | Potency [3] | max response [4] -1.15% | Potency [10] | Potency [5] | Potency [7] | Potency [8] | Potency [9]

Cc1nc2c([nH]1)c(=O)n(C)c(=O)n2Cc1ccco1
inactive: Potency [1] | Potency [2] | Potency [3] | max response [4] 1.42% | Potency [10] | Potency [5] | Potency [7] | Potency [8] | Potency [9]

C=C(C)CS(=O)(=O)O
inactive: Potency [1] | Potency [2] | Potency [3] | max response [4] -0.0402% | Potency [10] | Potency [5] | Potency [7] | Potency [8] | Potency [9]

O=C(O)CCCl
inactive: Potency [1] | Potency [2] | Potency [3] | max response [4] 13% | Potency [10] | Potency [5] | Potency [8] | Potency [9]

O=C1CCCN1C1CCCCC1
inactive: Potency [1] | Potency [2] | Potency [3] | max response [4] 6.98% | Potency [5] | Potency [8] | Potency [9]

Cn1cc(S(C)=O)c(=O)c2ccc(F)cc21 (stereo not given)
inactive: Potency [1] | Potency [2] | Potency [3] | Potency [10] | Potency [5] | Potency [6] | Potency [7] | Potency [8] | Potency [9]

CC(C)NCC(O)c1ccc(NS(C)(=O)=O)cc1 (stereo not given)
inactive: Potency [1] | Potency [2] | Potency [3] | Potency [10] | Potency [5] | Potency [6] | Potency [7] | Potency [8] | Potency [9]

O=C(O)CCCc1ccccc1
inactive: Potency [1] | Potency [2] | Potency [3] | max response [4] 0.564% | Potency [6] | Potency [8] | Potency [9]

C=C(C)C(=O)OCCCCCCCC(C)C
inactive: Potency [1] | Potency [2] | Potency [3] | Potency [10] | Potency [5] | Potency [6] | Potency [7] | Potency [8] | Potency [9]

O=c1n(CCO)c(=O)n(CCO)c(=O)n1CCO
inactive and 38.9 µM (active): Potency [1] | Potency [5]
inactive and 43.6 µM (active): Potency [8]
inactive: Potency [2] | Potency [3] | max response [4] -3.8% and 5.95% | Potency [6] | Potency [9]

CC(C(=O)O)c1ccc(CC2CCCC2=O)cc1 (stereo not given)
inactive: Potency [1] | Potency [2] | Potency [3] | max response [4] -1.24% | Potency [5] | Potency [7] | Potency [8] | Potency [9]

NCCc1cnc[nH]1
inactive: Potency [1] | Potency [2] | Potency [3] | Potency [10] | Potency [5] | Potency [6] | Potency [7] | Potency [8] | Potency [9]

NC(CSCC(=O)O)C(=O)O (stereo not given)
inactive: Potency [1] | Potency [2] | Potency [3] | max response [4] 7.24% | Potency [5] | Potency [6] | Potency [7] | Potency [8] | Potency [9]

Nc1c[n+](N2CCOCC2)no1
inactive: Potency [1] | Potency [2] | Potency [3] | max response [4] 0.673% | Potency [5] | Potency [6] | Potency [7] | Potency [8] | Potency [9]

COc1nc(N)nc2c1ncn2[C@@H]1O[C@H](CO)[C@@H](O)[C@@H]1O
inactive: Potency [1] | Potency [2] | Potency [3] | max response [4] 14.1% | Potency [5] | Potency [7] | Potency [8] | Potency [9]

C/C=C(\C)C#N
inactive: Potency [1] | Potency [2] | Potency [3] | Potency [10] | Potency [5] | Potency [6] | Potency [7] | Potency [8] | Potency [9]

COc1ccc2c(c1)c(CC(=O)OCC(=O)O)c(C)n2C(=O)c1ccc(Cl)cc1
inactive: Potency [1] | Potency [2] | Potency [3] | max response [4] 5.11% | Potency [5] | Potency [7] | Potency [8] | Potency [9]

CC(C)NCCCC1(C(N)=O)c2ccccc2-c2ccccc21
inactive: Potency [1] | Potency [2] | Potency [3] | Potency [10] | Potency [5] | Potency [6] | Potency [7] | Potency [8] | Potency [9]

CCC(=O)OC(C)c1ccccc1 (stereo not given)
inactive: Potency [1] | Potency [2] | Potency [3] | max response [4] -2.17% | Potency [5] | Potency [7] | Potency [8] | Potency [9]

CC(=O)CC(C)(C)C1CCCCC1
inactive: Potency [1] | Potency [2] | Potency [3] | max response [4] 9.93% | Potency [5] | Potency [7] | Potency [8] | Potency [9]

Cc1[nH]c(=O)c(C#N)cc1-c1ccc2nccn2c1
inactive: Potency [1] | Potency [2] | Potency [3] | Potency [10] | Potency [5] | Potency [6] | Potency [7] | Potency [8] | Potency [9]

COC(=O)c1ccc(C)cc1C1=NC(C)(C(C)C)C(=O)N1 (stereo not given)
inactive: Potency [1] | Potency [2] | Potency [3] | max response [4] 5.2% | Potency [5] | Potency [7] | Potency [8] | Potency [9]

CN(C(=O)c1c(O)c2ccccc2n(C)c1=O)c1ccccc1
inactive: Potency [1] | Potency [2] | Potency [3] | max response [4] 9.26% | Potency [5] | Potency [6] | Potency [8] | Potency [9]

CCc1ccc(O)c(OC)c1
inactive: Potency [1] | Potency [2] | Potency [3] | max response [4] 4.24% | Potency [5] | Potency [6] | Potency [7] | Potency [8] | Potency [9]

NS(=O)(=O)c1cc2c(cc1Cl)NC(C1CC3C=CC1C3)NS2(=O)=O (stereo not given)
inactive: Potency [1] | Potency [2] | Potency [3] | max response [4] 11.9% | Potency [5] | Potency [6] | Potency [8] | Potency [9]

Nc1ccccc1S(=O)(=O)O
inactive: Potency [1] | Potency [2] | Potency [3] | max response [4] 0.0936% | Potency [5] | Potency [6] | Potency [8] | Potency [9]

CCC(C)S (stereo not given)
inactive: cytotoxicity increase [1] -0.869% [at 2.72 µM] | activity change, negative = cytotoxicity [2] 0.797% [at 2.72 µM] | viability change, negative = cytotoxic [3] 0.999% [at 2.72 µM] | max response [4] 2.1% | cytotoxicity increase [5] 0.507% [at 2.72 µM] | activity change, negative = cytotoxic [6] -0.778% [at 2.72 µM] | cytotoxicity [7] 1.18% [at 2.72 µM] | cytotoxicity increase [8] -0.0934% [at 2.72 µM] | activity change, negative = cytotoxicity [9] 2.99% [at 2.72 µM]

C=CCS(=O)(=O)O
inactive: Potency [1] | Potency [2] | Potency [3] | Potency [10] | Potency [5] | Potency [6] | Potency [7] | Potency [8] | Potency [9]
